Assay results reported in publication PMC7862700, “An all-to-all approach to the identification of sequence-specific readers for epigenetic DNA modifications on cytosine”.

Columns and labels:
Assay in all cases: DAPPL (digital affinity profiling via proximity ligation, sequencing); 10 mM Tris-HCl pH 7.5, 50 mM NaCl, 1 mM DTT, 4% glycerol, room temperature, 30 min; GST-TFs on glutathione beads, 16-mer random dsDNA library, 0.1% formaldehyde crosslink after washing; high values mean tight binding
[1] = target: T1, FEV (Homo sapiens, UniProt Q99581 1-238); conditions: protein: recombinant; tags: N-terminal GST; dsDNA, one strand shown
T1 sequence: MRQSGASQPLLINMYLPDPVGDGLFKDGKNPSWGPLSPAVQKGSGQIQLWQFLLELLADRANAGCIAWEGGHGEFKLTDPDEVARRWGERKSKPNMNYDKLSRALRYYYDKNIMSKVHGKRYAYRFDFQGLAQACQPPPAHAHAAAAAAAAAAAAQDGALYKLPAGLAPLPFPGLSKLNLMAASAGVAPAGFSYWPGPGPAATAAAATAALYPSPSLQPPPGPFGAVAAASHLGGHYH
How it was run: (§1)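 Yeast served to express human transcription factors as GST fusions, which were then captured on glutathione beads and labelled with DNA barcodes. Pooled with a tag-only sample, they were incubated with 200 nmole of a 16-mer random double-stranded DNA library for 30 min at room temperature in Tris/NaCl/DTT/glycerol buffer, washed, crosslinked with 0.1% formaldehyde, ligated by proximity, amplified by PCR and sequenced. Dividing each hexamer's read frequency for a factor by its frequency for the tag-only sample gives the binding signal.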

[2] = target: ETV5 (Homo sapiens, UniProt P41161 1-510); conditions: protein: recombinant; tags: N-terminal GST; dsDNA, one strand shown
How it was run: as §1

[3] = target: HSF1 (Homo sapiens, UniProt Q00613 1-529); conditions: protein: recombinant; tags: N-terminal GST; chain copies: 3; dsDNA, one strand shown
How it was run: as §1

[4] = target: T2, SPIC (Homo sapiens, UniProt Q8N5J4 1-248); conditions: protein: recombinant; tags: N-terminal GST; dsDNA, one strand shown
T2 sequence: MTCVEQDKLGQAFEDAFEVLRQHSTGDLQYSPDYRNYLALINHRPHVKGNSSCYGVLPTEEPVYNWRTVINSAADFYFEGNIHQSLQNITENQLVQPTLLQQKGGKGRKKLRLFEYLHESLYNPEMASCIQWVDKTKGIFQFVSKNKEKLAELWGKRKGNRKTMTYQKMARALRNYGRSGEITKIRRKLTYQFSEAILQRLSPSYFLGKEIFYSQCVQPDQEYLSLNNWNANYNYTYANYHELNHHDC
How it was run: as §1

[5] = target: ELF4 (Homo sapiens, UniProt Q99607 1-663); conditions: protein: recombinant; tags: N-terminal GST; dsDNA, one strand shown
How it was run: as §1

[6] = target: T3, ELK4 (Homo sapiens, UniProt P28324-2 1-405); conditions: protein: recombinant; tags: N-terminal GST; dsDNA, one strand shown
T3 sequence: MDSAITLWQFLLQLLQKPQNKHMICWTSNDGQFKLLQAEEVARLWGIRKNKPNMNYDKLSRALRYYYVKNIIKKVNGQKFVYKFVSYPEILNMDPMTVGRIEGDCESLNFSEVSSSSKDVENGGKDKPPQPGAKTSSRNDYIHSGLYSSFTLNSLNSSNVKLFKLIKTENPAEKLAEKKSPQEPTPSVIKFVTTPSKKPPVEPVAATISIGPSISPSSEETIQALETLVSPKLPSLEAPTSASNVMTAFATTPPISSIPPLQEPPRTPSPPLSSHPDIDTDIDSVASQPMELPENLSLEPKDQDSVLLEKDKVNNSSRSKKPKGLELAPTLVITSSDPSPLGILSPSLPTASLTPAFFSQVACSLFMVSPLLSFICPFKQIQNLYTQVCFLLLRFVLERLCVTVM
How it was run: as §1

[7] = target: T4, ETV2 (Homo sapiens, UniProt O00321 1-342); conditions: protein: recombinant; tags: N-terminal GST; dsDNA, one strand shown
T4 sequence: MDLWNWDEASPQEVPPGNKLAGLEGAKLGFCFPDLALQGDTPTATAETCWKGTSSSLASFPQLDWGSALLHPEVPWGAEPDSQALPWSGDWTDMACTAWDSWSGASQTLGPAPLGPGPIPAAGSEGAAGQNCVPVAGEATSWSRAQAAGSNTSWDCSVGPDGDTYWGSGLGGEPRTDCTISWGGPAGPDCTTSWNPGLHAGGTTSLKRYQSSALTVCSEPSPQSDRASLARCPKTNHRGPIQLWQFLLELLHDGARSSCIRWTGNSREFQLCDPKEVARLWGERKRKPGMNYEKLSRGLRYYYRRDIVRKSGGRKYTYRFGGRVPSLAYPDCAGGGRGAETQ
How it was run: as §1

[8] = target: T5, ELF3 (Homo sapiens, UniProt P78545 1-371); conditions: protein: recombinant; tags: N-terminal GST; dsDNA, one strand shown
T5 sequence: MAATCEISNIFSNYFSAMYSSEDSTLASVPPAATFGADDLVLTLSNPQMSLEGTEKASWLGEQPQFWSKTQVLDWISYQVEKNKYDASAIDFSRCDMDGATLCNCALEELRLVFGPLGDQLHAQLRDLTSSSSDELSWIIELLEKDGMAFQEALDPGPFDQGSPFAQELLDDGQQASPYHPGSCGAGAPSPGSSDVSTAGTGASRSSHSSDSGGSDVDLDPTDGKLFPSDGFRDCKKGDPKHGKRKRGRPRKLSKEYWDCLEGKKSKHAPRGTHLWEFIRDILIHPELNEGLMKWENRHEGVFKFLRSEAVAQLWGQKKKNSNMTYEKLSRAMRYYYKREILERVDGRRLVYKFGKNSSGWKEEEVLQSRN
How it was run: as §1

[9] = target: CRX (Homo sapiens, UniProt O43186 1-299); conditions: protein: recombinant; tags: N-terminal GST; dsDNA, one strand shown
How it was run: as §1

[10] = target: ETV1 (Homo sapiens, UniProt P50549 1-477); conditions: protein: recombinant; tags: N-terminal GST; dsDNA, one strand shown
How it was run: as §1

[11] = target: T6, ERF (Homo sapiens, UniProt P50548 1-548); conditions: protein: recombinant; tags: N-terminal GST; dsDNA, one strand shown
T6 sequence: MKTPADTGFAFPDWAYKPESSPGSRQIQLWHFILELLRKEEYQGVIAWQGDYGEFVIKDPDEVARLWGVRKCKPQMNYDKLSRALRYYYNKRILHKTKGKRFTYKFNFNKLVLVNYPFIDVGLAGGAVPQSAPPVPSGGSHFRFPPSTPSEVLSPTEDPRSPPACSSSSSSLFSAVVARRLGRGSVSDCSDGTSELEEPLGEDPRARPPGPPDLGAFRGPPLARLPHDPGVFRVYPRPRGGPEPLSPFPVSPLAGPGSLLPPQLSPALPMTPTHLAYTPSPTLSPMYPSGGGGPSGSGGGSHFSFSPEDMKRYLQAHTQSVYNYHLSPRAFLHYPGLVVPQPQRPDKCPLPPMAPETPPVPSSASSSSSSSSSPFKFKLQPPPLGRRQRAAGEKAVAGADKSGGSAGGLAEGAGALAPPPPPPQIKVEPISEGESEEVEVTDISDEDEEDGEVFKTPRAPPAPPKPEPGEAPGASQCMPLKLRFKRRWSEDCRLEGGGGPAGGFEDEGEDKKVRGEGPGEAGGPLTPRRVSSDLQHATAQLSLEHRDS
How it was run: as §1

[12] = target: T7, ETV3L (Homo sapiens, UniProt Q6ZN32 1-361); conditions: protein: recombinant; tags: N-terminal GST; dsDNA, one strand shown
T7 sequence: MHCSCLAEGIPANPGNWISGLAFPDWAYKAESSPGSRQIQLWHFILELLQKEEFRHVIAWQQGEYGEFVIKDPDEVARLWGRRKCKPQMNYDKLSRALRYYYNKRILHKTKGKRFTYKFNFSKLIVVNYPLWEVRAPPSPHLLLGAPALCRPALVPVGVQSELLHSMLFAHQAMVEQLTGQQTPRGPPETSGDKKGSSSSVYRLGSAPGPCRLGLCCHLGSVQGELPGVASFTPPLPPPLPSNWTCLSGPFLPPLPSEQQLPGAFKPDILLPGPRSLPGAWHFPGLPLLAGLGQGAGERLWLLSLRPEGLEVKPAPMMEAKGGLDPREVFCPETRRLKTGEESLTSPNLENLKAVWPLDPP
How it was run: as §1

[13] = target: T8, ETS2 (Homo sapiens, UniProt P15036 1-469); conditions: protein: recombinant; tags: N-terminal GST; dsDNA, one strand shown
T8 sequence: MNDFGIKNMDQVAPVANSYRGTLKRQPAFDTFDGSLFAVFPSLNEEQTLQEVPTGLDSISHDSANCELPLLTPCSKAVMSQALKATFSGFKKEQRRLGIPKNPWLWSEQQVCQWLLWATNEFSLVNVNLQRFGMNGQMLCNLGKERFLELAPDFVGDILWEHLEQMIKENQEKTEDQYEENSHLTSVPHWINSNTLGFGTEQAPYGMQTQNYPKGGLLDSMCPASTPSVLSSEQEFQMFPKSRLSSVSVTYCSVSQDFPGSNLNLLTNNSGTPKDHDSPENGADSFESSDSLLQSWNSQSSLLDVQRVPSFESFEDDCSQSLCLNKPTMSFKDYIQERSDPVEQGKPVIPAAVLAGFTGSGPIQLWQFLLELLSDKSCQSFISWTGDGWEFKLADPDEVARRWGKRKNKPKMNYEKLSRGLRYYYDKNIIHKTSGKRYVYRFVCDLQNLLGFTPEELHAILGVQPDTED
How it was run: as §1

[14] = target: T9, SPDEF (Homo sapiens, UniProt O95238 1-335); conditions: protein: recombinant; tags: N-terminal GST; dsDNA, one strand shown
T9 sequence: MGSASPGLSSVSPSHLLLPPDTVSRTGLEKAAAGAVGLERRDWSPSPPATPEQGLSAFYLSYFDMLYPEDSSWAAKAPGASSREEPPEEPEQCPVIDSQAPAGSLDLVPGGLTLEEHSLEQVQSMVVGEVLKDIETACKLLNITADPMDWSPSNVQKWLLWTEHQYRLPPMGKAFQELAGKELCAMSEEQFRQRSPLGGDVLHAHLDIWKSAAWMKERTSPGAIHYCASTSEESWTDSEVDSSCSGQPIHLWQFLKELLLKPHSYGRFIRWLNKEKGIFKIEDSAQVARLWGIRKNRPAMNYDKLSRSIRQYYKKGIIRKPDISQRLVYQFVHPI
How it was run: as §1

[15] = target: T10, ETV7 (Homo sapiens, UniProt Q9Y603 1-341); conditions: protein: recombinant; tags: N-terminal GST; dsDNA, one strand shown
T10 sequence: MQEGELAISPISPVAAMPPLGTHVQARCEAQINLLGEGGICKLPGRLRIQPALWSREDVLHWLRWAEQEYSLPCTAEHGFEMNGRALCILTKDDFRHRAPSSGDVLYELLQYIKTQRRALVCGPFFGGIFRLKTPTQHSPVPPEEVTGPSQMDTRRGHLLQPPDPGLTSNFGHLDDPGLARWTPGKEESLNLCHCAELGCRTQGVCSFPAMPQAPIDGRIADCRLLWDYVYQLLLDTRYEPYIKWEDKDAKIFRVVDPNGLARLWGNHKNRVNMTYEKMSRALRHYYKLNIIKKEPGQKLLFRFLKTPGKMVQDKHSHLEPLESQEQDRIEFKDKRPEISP
How it was run: as §1

[16] = target: T11, ELF5 (Homo sapiens, UniProt Q9UKW6-2 1-255); conditions: protein: recombinant; tags: N-terminal GST; dsDNA, one strand shown
T11 sequence: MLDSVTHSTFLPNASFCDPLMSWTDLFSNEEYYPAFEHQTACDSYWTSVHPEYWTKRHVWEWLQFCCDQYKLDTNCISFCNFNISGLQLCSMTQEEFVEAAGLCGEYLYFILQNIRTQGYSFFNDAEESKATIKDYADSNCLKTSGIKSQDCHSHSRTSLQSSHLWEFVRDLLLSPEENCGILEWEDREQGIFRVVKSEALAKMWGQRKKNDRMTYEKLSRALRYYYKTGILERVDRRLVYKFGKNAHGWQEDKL
How it was run: as §1

[17] = target: T12, ETV3 (Homo sapiens, UniProt P41162-2 1-143); conditions: protein: recombinant; tags: N-terminal GST; dsDNA, one strand shown
T12 sequence: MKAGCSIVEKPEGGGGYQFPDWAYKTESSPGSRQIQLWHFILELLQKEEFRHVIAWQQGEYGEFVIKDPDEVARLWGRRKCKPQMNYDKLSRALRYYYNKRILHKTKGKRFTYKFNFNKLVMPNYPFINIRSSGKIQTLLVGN
How it was run: as §1

[18] = target: ETV6 (Homo sapiens, UniProt P41212 1-452); conditions: protein: recombinant; tags: N-terminal GST; dsDNA, one strand shown
How it was run: as §1

Chain of CRX (O43186 whole entry): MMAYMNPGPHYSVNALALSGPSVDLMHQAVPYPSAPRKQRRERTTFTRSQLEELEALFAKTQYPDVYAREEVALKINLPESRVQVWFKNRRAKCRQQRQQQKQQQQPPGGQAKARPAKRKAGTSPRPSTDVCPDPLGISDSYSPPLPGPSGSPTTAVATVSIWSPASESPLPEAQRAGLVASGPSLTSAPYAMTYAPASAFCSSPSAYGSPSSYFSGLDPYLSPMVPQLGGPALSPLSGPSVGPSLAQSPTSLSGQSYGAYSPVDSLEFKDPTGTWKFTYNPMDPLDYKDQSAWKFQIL
Chain of ETV1 (P50549 whole entry): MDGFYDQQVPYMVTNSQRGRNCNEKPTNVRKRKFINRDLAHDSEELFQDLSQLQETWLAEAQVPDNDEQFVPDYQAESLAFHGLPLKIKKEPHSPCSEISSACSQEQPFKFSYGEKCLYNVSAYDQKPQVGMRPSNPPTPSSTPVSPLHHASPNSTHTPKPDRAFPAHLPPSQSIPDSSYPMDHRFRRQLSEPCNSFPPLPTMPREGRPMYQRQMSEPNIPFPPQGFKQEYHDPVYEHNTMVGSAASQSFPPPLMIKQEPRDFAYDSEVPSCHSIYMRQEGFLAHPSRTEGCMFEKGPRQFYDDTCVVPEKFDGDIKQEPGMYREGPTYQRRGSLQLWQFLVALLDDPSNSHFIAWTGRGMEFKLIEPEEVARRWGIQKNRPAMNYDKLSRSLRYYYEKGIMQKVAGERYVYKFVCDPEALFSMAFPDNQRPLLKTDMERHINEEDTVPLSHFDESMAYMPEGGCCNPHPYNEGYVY
Chain of HSF1 (Q00613 whole entry): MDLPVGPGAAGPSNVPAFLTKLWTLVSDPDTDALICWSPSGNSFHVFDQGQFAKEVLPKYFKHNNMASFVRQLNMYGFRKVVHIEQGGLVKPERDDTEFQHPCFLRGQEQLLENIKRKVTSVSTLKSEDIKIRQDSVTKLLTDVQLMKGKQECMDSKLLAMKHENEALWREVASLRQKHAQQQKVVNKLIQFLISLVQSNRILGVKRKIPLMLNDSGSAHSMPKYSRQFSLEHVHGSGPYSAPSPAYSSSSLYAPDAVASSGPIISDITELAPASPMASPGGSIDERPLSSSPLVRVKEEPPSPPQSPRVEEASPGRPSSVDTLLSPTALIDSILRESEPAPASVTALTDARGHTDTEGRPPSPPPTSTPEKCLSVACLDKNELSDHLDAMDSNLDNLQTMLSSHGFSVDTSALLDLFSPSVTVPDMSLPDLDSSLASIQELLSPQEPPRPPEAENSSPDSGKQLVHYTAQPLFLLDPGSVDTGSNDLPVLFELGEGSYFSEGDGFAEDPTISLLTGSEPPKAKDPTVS
Chain of ETV5 (P41161 whole entry): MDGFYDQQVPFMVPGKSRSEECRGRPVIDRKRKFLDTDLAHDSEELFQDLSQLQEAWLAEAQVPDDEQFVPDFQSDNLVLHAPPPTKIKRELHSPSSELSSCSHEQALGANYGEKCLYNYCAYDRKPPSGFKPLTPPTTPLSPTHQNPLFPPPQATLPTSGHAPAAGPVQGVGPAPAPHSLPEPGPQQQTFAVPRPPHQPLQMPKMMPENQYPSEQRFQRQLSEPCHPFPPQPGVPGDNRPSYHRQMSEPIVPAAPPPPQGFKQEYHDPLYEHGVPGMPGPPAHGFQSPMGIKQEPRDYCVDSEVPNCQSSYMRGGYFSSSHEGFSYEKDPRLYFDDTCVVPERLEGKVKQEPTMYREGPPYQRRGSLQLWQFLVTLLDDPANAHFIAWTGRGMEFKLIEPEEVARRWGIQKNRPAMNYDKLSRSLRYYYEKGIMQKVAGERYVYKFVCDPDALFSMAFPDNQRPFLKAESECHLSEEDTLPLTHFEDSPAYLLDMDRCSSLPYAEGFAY
Chain of ETV6 (P41212 whole entry): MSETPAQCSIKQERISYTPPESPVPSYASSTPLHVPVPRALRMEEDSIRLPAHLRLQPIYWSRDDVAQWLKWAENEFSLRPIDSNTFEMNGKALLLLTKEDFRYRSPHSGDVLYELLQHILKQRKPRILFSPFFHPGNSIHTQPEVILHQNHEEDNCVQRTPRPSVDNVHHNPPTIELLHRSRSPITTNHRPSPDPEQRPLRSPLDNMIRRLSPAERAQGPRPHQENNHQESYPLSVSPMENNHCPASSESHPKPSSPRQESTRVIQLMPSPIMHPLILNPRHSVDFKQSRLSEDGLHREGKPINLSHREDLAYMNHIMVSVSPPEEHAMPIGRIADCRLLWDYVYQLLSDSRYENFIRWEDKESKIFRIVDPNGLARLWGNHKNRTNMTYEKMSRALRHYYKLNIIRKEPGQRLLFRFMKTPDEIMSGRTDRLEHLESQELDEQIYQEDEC
Chain of ELF4 (Q99607 whole entry): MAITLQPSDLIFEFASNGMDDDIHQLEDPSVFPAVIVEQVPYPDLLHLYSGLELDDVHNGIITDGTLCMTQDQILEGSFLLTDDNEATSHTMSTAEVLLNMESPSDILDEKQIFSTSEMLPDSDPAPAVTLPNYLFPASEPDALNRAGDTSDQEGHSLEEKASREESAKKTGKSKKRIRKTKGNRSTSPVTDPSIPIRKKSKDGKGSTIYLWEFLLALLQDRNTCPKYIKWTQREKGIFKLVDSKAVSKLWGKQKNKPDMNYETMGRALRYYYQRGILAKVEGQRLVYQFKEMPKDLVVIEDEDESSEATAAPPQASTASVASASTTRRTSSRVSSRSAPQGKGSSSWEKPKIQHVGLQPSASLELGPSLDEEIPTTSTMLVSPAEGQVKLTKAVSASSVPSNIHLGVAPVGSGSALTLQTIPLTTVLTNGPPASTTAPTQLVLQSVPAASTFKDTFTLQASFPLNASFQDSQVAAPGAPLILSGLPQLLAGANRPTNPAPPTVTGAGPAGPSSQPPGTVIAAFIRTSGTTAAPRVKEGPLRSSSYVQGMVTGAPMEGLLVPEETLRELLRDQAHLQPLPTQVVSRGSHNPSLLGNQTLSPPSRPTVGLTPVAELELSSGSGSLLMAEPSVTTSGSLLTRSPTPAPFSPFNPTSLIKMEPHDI

## TTGCTC
[1]
  binding signal: 1.25 fold enrichment (6-mer frequency, TF over GST control)
[2]
  binding signal: 1.41 fold enrichment (6-mer frequency, TF over GST control)
[3]
  binding signal: 1.3 fold enrichment (6-mer frequency, TF over GST control)
[4]
  binding signal: 1.34 fold enrichment (6-mer frequency, TF over GST control)
[5]
  binding signal: 1.24 fold enrichment (6-mer frequency, TF over GST control)
[6]
  binding signal: 1.16 fold enrichment (6-mer frequency, TF over GST control)
[7]
  binding signal: 1.4 fold enrichment (6-mer frequency, TF over GST control)
[8]
  binding signal: 1.29 fold enrichment (6-mer frequency, TF over GST control)
[9]
  binding signal: 1.17 fold enrichment (6-mer frequency, TF over GST control)
[10]
  binding signal: 1.21 fold enrichment (6-mer frequency, TF over GST control)
[11]
  binding signal: 1.44 fold enrichment (6-mer frequency, TF over GST control)
[12]
  binding signal: 1.28 fold enrichment (6-mer frequency, TF over GST control)
[13]
  binding signal: 1.33 fold enrichment (6-mer frequency, TF over GST control)
[14]
  binding signal: 1.2 fold enrichment (6-mer frequency, TF over GST control)
[15]
  binding signal: 1.59 fold enrichment (6-mer frequency, TF over GST control)
[16]
  binding signal: 1.18 fold enrichment (6-mer frequency, TF over GST control)
[17]
  binding signal: 1.2 fold enrichment (6-mer frequency, TF over GST control)
[18]
  binding signal: 1.22 fold enrichment (6-mer frequency, TF over GST control)
